Screening results from PubChem.
LANA-H2A inh = blockers of LANA interaction with H2A/H2B – biochemical, FP readout, HTS, primary screen. AID 2629, 2010. 0.6% of 320,000 active. inhibition, % (concentration not given with the values). Protein LANA1 (Human herpesvirus 8 type P (isolate GK18)), Q9QR71. cell-free LANA-H2A/H2B peptide, fluorescence polarization; in the data active means inhibition mostly above about 10%, no sharp cut-off; inactive means mostly below about 6.7%
rCAG binder = binders of r(CAG) RNA repeats, primary screen, biochemical, fluorescence | r(CAG) RNA repeat, TO-PRO-1 dye displacement fluorescence | inhibition, % at 3 µM | 1.3% of 370,000 active;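 active means inhibition above the plate cutoff, the mean of all test compounds on that plate plus 3 SD, cut at about 35% in these data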;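 further: 0% = DMSO alone and 100% = 100 µM mitoxantrone as full dye displacement; higher means more dye released from RNA so lower well fluorescence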
PRMT1 FP inh = PRMT1 methyltransferase inhibitors, primary screen, biochemical, fluorescence polarization. Protein arginine N-methyltransferase 1 (Homo sapiens), Q99873. recombinant PRMT1, activity-based probe fluorescence polarization. inhibition, % at 2.79 µM. 1.3% of 370,000 active. AID 652257, 2013;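 active means inhibition above about 21% made by adding two undisclosed values, limit read from the data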
ABHD5-PLIN5 inh = ABHD5-PLIN5 interaction inhibitors, primary screen, cell lysate, split luciferase complementation, luminescence; Split G. princeps luciferase complementation, 4 h; inhibition, % at 4 µM; 0.78% of 360,000 active; AID 602281, 2012;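 active means inhibition above the mean inhibition across every tested compound plus 3 SD, cut at about 22% in these data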;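 further: 0% = DMSO only wells and the 100% control is not disclosed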
Target sequence (Q00G26 whole entry, looked up): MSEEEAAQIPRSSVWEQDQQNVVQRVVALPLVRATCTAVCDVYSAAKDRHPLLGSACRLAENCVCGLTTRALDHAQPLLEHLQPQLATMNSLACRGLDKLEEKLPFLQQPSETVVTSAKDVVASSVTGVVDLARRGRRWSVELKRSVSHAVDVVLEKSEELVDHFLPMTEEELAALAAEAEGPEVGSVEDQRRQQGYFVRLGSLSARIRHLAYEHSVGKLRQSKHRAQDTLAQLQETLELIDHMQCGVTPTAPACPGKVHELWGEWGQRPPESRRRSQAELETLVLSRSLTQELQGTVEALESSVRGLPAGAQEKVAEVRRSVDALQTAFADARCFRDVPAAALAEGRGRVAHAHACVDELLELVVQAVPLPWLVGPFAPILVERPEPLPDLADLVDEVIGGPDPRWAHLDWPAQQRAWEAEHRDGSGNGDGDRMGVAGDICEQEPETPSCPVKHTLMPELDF
Target sequence (Q8WTS1 whole entry, looked up): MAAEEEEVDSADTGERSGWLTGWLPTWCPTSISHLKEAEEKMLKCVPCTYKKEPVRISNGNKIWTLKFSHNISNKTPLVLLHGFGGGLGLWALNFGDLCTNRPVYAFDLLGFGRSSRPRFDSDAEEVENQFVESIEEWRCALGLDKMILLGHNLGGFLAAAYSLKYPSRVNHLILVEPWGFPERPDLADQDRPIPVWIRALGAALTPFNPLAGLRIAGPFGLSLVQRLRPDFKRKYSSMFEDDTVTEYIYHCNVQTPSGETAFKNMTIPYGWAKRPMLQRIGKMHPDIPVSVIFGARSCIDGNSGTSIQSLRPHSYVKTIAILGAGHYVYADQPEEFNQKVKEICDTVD
Rtt109 Vps75 = inhibitors of C. albicans Rtt109/Vps75 HAT, primary screen, biochemical, ThioGlo CoA-SH fluorescence, plate reader | purified Rtt109/Vps75, 4 h | Histone acetyltransferase RTT109 (Candida albicans (strain SC5314 / ATCC MYA-2876)), … | 0.16% of 330,000 active | inhibition, % at 34.9 µM;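 active means inhibition of at least 50% in every replicate; inconclusive means best replicate reaches 50% inhibition but some replicates fall short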
ALR inh = inhibitors of human ALR sulfhydryl oxidase, primary screen, biochemical, H2O2 detection, HRP-luminol luminescence, single point. inhibition, % (test concentration not listed). FAD-linked sulfhydryl oxidase ALR (Homo sapiens), P55789. 3.8% of 290,000 active. purified ALR, DTT oxidation. AID 485317, 2010;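 active means mean replicate inhibition above about 79%, with every replicate also reaching it, limit read from the data; inconclusive means only one of the two criteria met; inactive means mean below limit and not every replicate reaching it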
An asterisk follows results filed as active; i = inactive; ? = inconclusive; nt = no result given. Hits are enriched below; roughly 5.9% of the tested compounds scored in any of these assays.

SMILES | LANA-H2A inh | rCAG binder | PRMT1 FP inh | ABHD5-PLIN5 inh | Rtt109 Vps75 | ALR inh
CCc1nc2ccc(C(=O)NCCCn3ccnc3)cn2c1N(C)Cc1cccs1 | nt | -3 | -3 | -1 | nt | nt
CCCn1c(N)c(C(=O)CSc2nc3ccccc3s2)c(=O)[nH]c1=O | i | 7 | 11 | 2 | -6 | 97*
Cc1c(OCC(=O)NC(Cc2ccc(Cl)cc2)C(=O)O)ccc2c(-c3ccccc3)cc(=O)oc12 (centres undefined) | 4 | 13 | -6 | -8 | 0 | 4
O=C(CN1CCCC1)Nc1ccc(S(=O)(=O)N2CCCCC2)cc1 | 35* | 0 | -4 | -4 | 7 | nt
CC1(C)Cc2ccccc2C2=NNC(=O)C2=N1 | -3 | 0 | -2 | -18 | nt | 99*
NNC(=O)c1sc(-c2ccc(Cl)cc2)cc1N | 2 | 11 | -4 | 2 | -3 | 98*
O=C(Nc1ccccc1)OC1CC2CC1[C@H]1CCCCN1[C@H]2Cc1ccccc1 (some centres undefined) | nt | 4 | -2 | nt | nt | nt
CN(Cc1ccccc1)C(=O)C1CCCN1S(=O)(=O)c1ccc2c(c1)n(C)c(=O)c(=O)n2C (centres undefined) | 24* | -5 | 0 | -2 | -2 | 0
CCOC(=O)C1=CCN(S(=O)(=O)c2ccc(F)cc2)C1c1ccc(Cl)cc1 (centres undefined) | nt | 6 | 5 | nt | nt | nt
COc1cc(SC#N)ccc1N=Cc1c(C)[nH]n(-c2cccc3ccccc23)c1=O | -1 | nt | nt | nt | nt | 99*
CCN(CC)c1ccc(NC(=O)c2ccccc2F)cc1 | -6 | -8 | -1 | -3 | 7 | 99*
NC(=O)c1ccsc1NC(=O)COC(=O)c1ccc(Cl)nc1 | -1 | 6 | 5 | 13 | 25 | -1
CC(=O)N1CCN(C(=O)CN2C(=O)CC(C)(C)S(=O)(=O)c3ccccc32)CC1 | nt | 6 | 7 | nt | nt | nt
Cc1cc(C)cc(NC(=O)CSc2nc3nc(C)cc(C)c3c(=O)[nH]2)c1 | -1 | 14 | 10 | -11 | -4 | 99*
CCCC(=O)Nc1ccc(C(=O)/C=C/c2ccc(SC)cc2)cc1 | 1 | 6 | -1 | 20 | -6 | 6
S=c1[nH]nc(-c2cc(-c3ccccn3)nc3ccccc23)o1 | 3 | 15 | 16 | 1 | 0 | 19
Cc1ccc(S(=O)(=O)N2CCN(C(=O)n3ccnc3)CC2)cc1 | 31* | 4 | 4 | -4 | -3 | -2
COc1ccc(C=NNC(=O)c2ccncc2)cc1 | nt | 7 | 1 | nt | nt | nt
Cc1ccc(NC2CCCN(C(=O)c3ccnc(Cl)c3)C2)cc1C (centres undefined) | 3 | -6 | 2 | -2 | -2 | 96*
O=C(CSc1nnc(CNC(=O)c2c(F)cccc2Cl)o1)Nc1ccc2c(c1)OCO2 | -1 | 4 | 4 | -1 | -6 | 97*
FC(F)(F)c1ccc(Cl)c(CN2CCN(c3ncc(Cc4ccccc4)cn3)CC2)c1 | nt | 5 | -3 | nt | nt | nt
CCOC(=O)C1=C(C)N(c2ccccc2)C(=O)/C1=C\c1ccco1 | 3 | 3 | 0 | 6 | 16 | -3
c1ccc(-c2c[nH]c3ccc(OCc4ccc5ccccc5n4)c(-c4ccccc4)c23)cc1 | nt | 14 | 6 | nt | nt | nt
O=C1NC(c2ccccc2)c2c(-c3ccccc3)n[nH]c21 (centres undefined) | nt | 0 | -2 | nt | nt | nt
COc1cc(/C=C2\SC(=O)NC2=O)ccc1Oc1ccc([N+](=O)[O-])cn1 | 1 | 24 | 2 | 6 | -4 | 98*
SMILES | LANA-H2A inh | rCAG binder | PRMT1 FP inh | ABHD5-PLIN5 inh | Rtt109 Vps75 | ALR inh
Cc1ccc(Nc2nnc(SCc3cc(=O)n4cc(C)ccc4n3)s2)cc1 | -3 | -2 | -4 | 3 | 0 | 99*
O=Cc1c(SCCO)nc2ccccn2c1=O | -1 | -1 | 0 | 8 | 9 | -10
CCN(C(=O)Nc1ccccc1)c1ccccc1 | 17* | 0 | 1 | -2 | 9 | -21
CC(C)c1ccc(/C=C2\CC/C(=C\C=N\N(C)C)C2=O)cc1 | -2 | -3 | -2 | 12 | 4 | 96*
Cc1ccc(-c2nc(CS(=O)CC(=O)NC3CC3)c(C)o2)cc1 (centres undefined) | 13 | 0 | 1 | -3 | -4 | 99*
O=C(CSc1ccccn1)Nc1nc2ccccc2s1 | -1 | -3 | 0 | 1 | 5 | 0
CN(C)Cc1csc(NC(=O)Nc2ccccc2Cc2ccccc2)n1 | nt | 5 | 0 | 7 | nt | nt
CC1(C)CC(=O)C2=C(C1)NC(=O)CC2c1cccc(F)c1 (centres undefined) | -1 | -5 | -2 | 3 | -10 | 3
COc1ccc(N2CCN(Cc3nc(Cc4cccc(F)c4)no3)C(C)C2)cc1 (centres undefined) | -4 | -8 | -2 | -2 | -1 | 98*
CN(C)CCN(C)C1CN(Cc2ccc(F)cc2)S(=O)(=O)C1 (centres undefined) | nt | 1 | 0 | -4 | nt | nt
N#C/C(=C/c1ccc(N2CCCCC2)o1)C(=O)Nc1ccc(Cl)cc1 | -11 | -19 | -33 | 9 | -8 | -1
C/C(CC(=O)Nc1ccc2ccccc2c1)=N\NC(=O)c1ccc(O)c(O)c1 | -3 | 24 | -2 | -5 | 10 | 99*
CN(C)C(CNC(=O)c1cccc(S(=O)(=O)Nc2ccccc2Cl)c1)c1ccco1 (centres undefined) | 2 | 9 | 3 | 6 | -1 | 2
COc1ccccc1N1C(=N)S/C(=C\c2ccc(-c3ccccc3C(=O)O)o2)C1=O | 0 | 4 | 3 | 12 | 23 | 98*
Cn1c(N)c(C(=O)Nc2ccccc2F)sc1=S | -4 | -2 | 7 | 4 | -3 | 99*
COc1ccc(C2NC(=O)CS2)cc1OC (centres undefined) | 0 | -3 | 1 | 4 | -1 | 98*
